This is an account of results in PubChem BioAssay.

Values without a mark were called inactive. How the calls were made is not given here.

The assay in a line: hESC survival regulators, cell-based (AID 493140).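 Further: cells exposed to compounds for four days before counting.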 The conditions noted are these: human embryonic stem cell survival screen; hits give high values.
Regarding `CCCCC[C@H](O)/C=C/C=C/C=C/[C@@H](O)C/C=C\CCCC(=O)O`, the survival is 92.6.
Turning to `CCCCC[C@H](O)/C=C/C=C/C/C=C\CCCC(=O)O`, the survival was 94.8.
For `NCC1OC(O[C@@H]2C(O)[C@H](OC3C(O)C(N)CC(N)C3OC3OC(CO)C(O)C(O)C3N)O[C@@H]2CO)C(N)C(O)C1O` (stereo partly drawn) the value was 5.75; for `COC1C(O)CC(=O)OC(C)CC=CC=CC(OC2CCC(N(C)C)C(C)O2)C(C)CC(CC=O)C1OC1OC(C)C(OC2CC(C)(O)C(O)C(C)O2)C(N(C)C)C1O` (stereo not drawn), 3.42; for `CC(C)C[C@H](NC(=O)[C@H](CCC(=O)O)NC(=O)CNC(=O)c1ccc(/C=C/C(=O)O)cc1)C(N)=O`, 88.2.
For `Cc1cc(=O)c2c(O)c3c(O)cc(O)c4c5c(O)cc(O)c6c(O)c7c(=O)cc(C)c8c1c2c(c34)c(c65)c78`, the survival is 52.2.
Regarding `CC(C)c1cc(/C=C(\C#N)C(=O)NCCCc2ccccc2)cc(C(C)C)c1O`, the survival was 124.
Turning to `C[N+](C)(CCCOc1ccccc1)c1ccccc1`, the survival is 5.92.
For `N#CC(C#N)=C(N)/C(C#N)=C/c1cc(O)c(O)c(O)c1`, the survival was 82.2.
For `O=[N+]([O-])c1ccc(Oc2ccc(Br)cc2)c(C(O)[P+](=O)O)c1` (stereo not drawn), the survival was 83.4.
`O=C(O)CCC[C@H](O)\C=C/C=C/C=C/[C@H](O)C/C=C\CCCCCO`: the survival is 75.2.
`Nc1ncn(C2O[C@H](CO)[C@H](O)[C@@H]2O)c(=O)n1` (stereo partly drawn): the survival was 0.083.
As for `CCCCC[C@H](O)/C=C/C=C\C/C=C\C=C\[C@@H](O)CCCC(=O)O`, the survival is 103.
